A short description of assay [1]: Quantitative highthroughput screen to assess conditional lethalithy of NOMO1 cells grown in RPMI1640 with untreated serum (RPMI+s) (AID 1963876). Further: nearly all actives have a fitted effect of over 35% in size.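 On viability: 100% = DMSO wells and 0% = empty wells without cells.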 Put shortly:
(§1)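 Each medium arm—HPLM with 10% dialyzed FBS, or RPMI1640 with 5 mM glucose and 10% untreated or dialyzed FBS—was screened against an 11-point, 3-fold compound titration for 48 h at 37 °C, with CellTiter-Glo luminescence as endpoint.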

Assay [2] is described as follows: Quantitative highthroughput screen to assess conditional lethalithy of NOMO1 cells grown in Human Plasma-Like Medium with dialyzed fetal bovine serum (HPLM+ds) (AID 1963878). Further: nearly all actives have a fitted effect of over 35% in size.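 On viability: 100% = DMSO wells and 0% = empty wells on each plate.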 Put shortly:
as §1

Assay [3] in a line: Quantitative highthroughput screen to assess conditional lethalithy of P12 Ichikawa cells grown in Human Plasma-Like Medium with dialyzed fetal bovine serum (HPLM+ds) (AID 1963879). Further: nearly all actives have a fitted effect of over 35% in size. On viability: series mostly up to about 46 µM. To be noted: Potency: viability. A digest of the protocol: as §1
Assay [4] can be described thus: Quantitative highthroughput screen to assess conditional lethalithy of P12 Ichikawa cells grown in RPMI1640 with dialyzed fetal bovine serum (RPMI+ds) (AID 1963880). Further: nearly all actives have a fitted effect of over 35% in size.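 On viability: 100% = DMSO wells and 0% = empty wells on each plate.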 The settings on record: Potency: P12-Ichikawa viability. Put shortly: as §1
A short description of assay [5]: Quantitative highthroughput screen to assess conditional lethalithy of P12 Ichikawa cells grown in RPMI1640 with untreated serum (RPMI+s) (AID 1963881). Further: nearly all actives have a fitted effect of over 35% in size.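 On viability: series mostly up to about 46 µM; 100% = DMSO wells and 0% = empty wells without cells.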 The settings on record: Potency: viability. A digest of the protocol:
as §1

Assay [6] in a line: Quantitative highthroughput screen to assess conditional lethalithy of SEM cells grown in RPMI1640 with unreated serum (RPMI+s) (AID 1963883). Further: nearly all actives have a fitted effect of over 35% in size.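 On viability: 100% = DMSO wells and 0% = empty wells without cells.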 A digest of the protocol:
as §1

Assay [7] in a line: Quantitative highthroughput screen to assess conditional lethalithy of SEM cells grown in Human Plasma-Like Medium with dialyzed fetal bovine serum (HPLM+ds) (AID 1963882). Further: nearly all actives have a fitted effect of over 35% in size. On viability: series mostly up to about 46 µM. A digest of the protocol: as §1
Assay [8] in a line: Quantitative highthroughput screen to assess conditional lethalithy of SEM cells grown in RPMI1640 with dialyzed fetal bovine serum (RPMI+ds) (AID 1963884). Further: nearly all actives have a fitted effect of over 35% in size.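 On viability: series mostly up to about 46 µM; 100% = DMSO control wells and 0% = empty wells without cells.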 A digest of the protocol:
as §1

Assay [9] is described as follows: Cellular viability qHTS for adrenocortical cancer (ACC) cell line SW-13 (AID 1963989). Further: nearly all actives have a fitted effect of over 65% in size.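 On activity (max response): cells grown in serum-free medium with ITS supplement; on the % scale 0 is the no-effect control and ±100 the full control effect.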 To be noted: SW-13 ACC cells viability, CellTiter-Glo, 48 h; activity (max response): active compounds read low. A digest of the protocol: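 Compound titrations (up to 46 uM final, in DMSO) were applied to SW-13 cells for 48 h at 37C/5% CO2. Reading used CellTiter-Glo after 20 min at room temperature; fitted curves yielded IC50 and efficacy.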

A short description of assay [10]: Cellular viability qHTS for adrenocortical cancer (ACC) cell line NCI-H295R (AID 1963990). Further: nearly all actives have a fitted effect of over 60% in size. Put shortly: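 Readout: CellTiter-Glo luminescence, 20 min RT. Exposure: 48 h, 37C/5% CO2. Cells: NCI-H295R, ITS-DMEM serum-free. Range: up to 46 uM. Analysis: 4PL fit, IC50 plus efficacy.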
(In general: In qHTS, concentration-response curves come from the screen itself.)

The source of these data is PubChem BioAssay (NCATS).

Results filed as inconclusive are left out. Unmarked numbers belong to inactive results. Calls of active or inactive are those of the source. The call rests on the fitted dose curve; in most records, active means well fitted curve in the direction sought with a large enough effect; inconclusive means small, poorly fitted or top-dose-only effect, or another doubt; inactive means no such curve, though single readings can be large; an effect the other way counts as inactive or inconclusive.
Potency means the concentration at half of the fitted maximal effect.

For the compound `CC(=CC(=O)Nc1ccccc1C(=O)O)c1ccc2ccccc2c1`, the Potency entry in assay [1], in [2], in assay [3], in assay [4] and in assay [5] was “inactive” each time. Further, the Potency in [6] was 23500 nM (active).

`NC[C@H]1O[C@H](O[C@H]2[C@@H](O)[C@@H](O[C@H]3O[C@H](CO)[C@@H](O)[C@H](N)[C@@H]3O)[C@H](N)C[C@@H]2N)[C@H](N)C[C@H]1O`: the Potency result in assay [1], in [2], in [3], in assay [4], in assay [5] and in [7] was “inactive” in each case. The Potency entry in [6] and in assay [8] was “inactive” each time.

Turning to `CCCCC(C=O)NC(=O)C(CC(C)C)NC(=O)OCc1ccccc1` (configuration not stated), the Potency entry in assay [1], in assay [2] and in [3] was “inactive” in each case.

Turning to `O=C(O)C1=NC(C(=O)O)CC(C=CN2c3cc(O)c(OC4OC(CO)C(O)C(O)C4O)cc3CC2C(=O)O)=C1` (configuration not stated), the Potency result in [1], in assay [2], in [3], in assay [4], in assay [5] and in assay [7] was “inactive” each time. In addition, the Potency result in assay [6] and in assay [8] was “inactive” in each case.

`N=C1SC(=Cc2ccc(-c3ccc4c(c3)C(=O)NC4=O)o2)C(=O)N1c1ccc(Br)cc1`: the Potency entry in [1], in [2], in assay [4] and in [5] was “inactive” in each case. The Potency in assay [6] was 13200 nM (active).

As to `c1ccc(-c2nn3c(c2-c2ccnc4cc(OCCN5CCOCC5)ccc24)CCC3)nc1`, the Potency result in [1], in assay [3], in [4], in [5] and in [6] was “inactive” in each case. For the same compound, the Potency in assay [2] is 18700 nM (active).

Turning to `O=C(CCCN1CCC(O)(c2ccc(Cl)cc2)CC1)c1ccc(F)cc1`, the Potency entry in assay [1], in assay [2], in assay [3], in assay [4], in assay [5] and in assay [7] was “inactive” in each case. Also, the Potency entry in assay [6] was “inactive”.

For the compound `CC(=O)O[C@]1(C(C)=O)CC[C@H]2[C@@H]3C=C(C)C4=CC(=O)CC[C@]4(C)[C@@H]3CC[C@@]21C`, the Potency entry in [1], in assay [2], in assay [3], in [4], in assay [5] and in assay [7] was “inactive” each time. The Potency entry in assay [6] is “inactive”.

With `CO[C@@H](C(=O)N1Cc2[nH]nc(NC(=O)c3ccc(N4CCN(C)CC4)cc3)c2C1)c1ccccc1`, the Potency in assay [1] is 148 nM (active); in assay [2] it was 46.9 nM (active); in [7], 132 nM (active); in [6], 74.3 nM (active); in assay [8] it was 83.3 nM (active).

Regarding `CC(=NNC(=S)N1CCC1)c1ccccn1`, the Potency in [1] was 8.3 nM (active); in [2] it was 4.7 nM (active); in assay [3] it was 5.3 nM (active); in [4], 6.6 nM (active); in assay [5], 5.9 nM (active); in [7] it was 2.6 nM (active). In addition, the Potency was 3.3 nM (active) in assay [6] and 2.1 nM (active) in assay [8].

As for `Cn1cc(-c2cnn3c(N)c(Br)c([C@H]4CCCNC4)nc23)cn1`, the Potency was 2090 nM (active) in [1]; 1320 nM (active) in [2]; 2960 nM (active) in assay [3]; 2640 nM (active) in assay [4]; 2640 nM (active) in [5]; 935 nM (active) in assay [7]. Moreover, the values for the Potency in [6] and in assay [8] were 2350 nM (active) and 1050 nM (active), respectively.

For the compound `CC1(C)SCCN(S(=O)(=O)c2ccc(OCC#CCO)cc2)[C@@H]1C(=O)NO`, the Potency entry in assay [1], in [2], in assay [3], in assay [5], in [7] and in assay [6] was “inactive” in each case. In [8], the Potency entry was “inactive”.

Take `CC[C@]1(O)C[C@H]2CN(CCC3=c4ccccc4=N[C]3[C@@](C(=O)OC)(c3cc4c(cc3OC)N(C)[C@H]3[C@@](O)(C(N)=O)[C@H](O)[C@]5(CC)C=CCN6CC[C@]43[C@@H]65)C2)C1`: the Potency was 93.5 nM (active) in assay [1]; 14.8 nM (active) in assay [2]; 83.3 nM (active) in [3]; 132 nM (active) in assay [4]; 66.2 nM (active) in assay [5]; 118 nM (active) in assay [7]. Moreover, the Potency in assay [6] is 59 nM (active).

In the case of `CC(COc1ccccc1)N(CCCl)Cc1ccccc1` (configuration not stated), the Potency in assay [1] was 166 nM (active); in assay [2] it was 209 nM (active); in assay [3], 2350 nM (active); in assay [4], 2960 nM (active); in [5], 2640 nM (active). Moreover, the Potency entry in [7], in [6] and in assay [8] was “inactive” in each case. Moreover, the activity (max response) in [9] was -3.42%.

On to `O=C(O)c1c(Cl)c(Cl)c(Cl)c(Cl)c1-c1c2cc(I)c(=O)c(I)c-2oc2c(I)c(O)c(I)cc12`, for which the Potency in assay [1] is 16600 nM (active); in assay [3] it was 8330 nM (active); in [9], 12600 nM (active); in assay [10], 14100 nM (active). The Potency entry in [2] is “inactive”.

In the case of `CCCCN(CCCC)CC(O)c1cc(Cl)cc2c1-c1ccc(Cl)cc1C2=Cc1ccc(Cl)cc1` (configuration not stated), the Potency result in assay [1], in [2], in assay [3], in assay [4], in [5] and in assay [7] was “inactive” each time. Further, the Potency entry in [6] and in assay [8] was “inactive” in each case.

As to `O=c1c(O)c(-c2cc(O)c(O)c(O)c2)oc2cc(O)cc(O)c12`, the Potency entry in assay [1], in assay [2], in [3], in assay [4], in assay [5] and in assay [6] was “inactive” throughout. For the same compound, the Potency entry in assay [8] is “inactive”.

Take `COc1cc(C)c(C=CC(C)=CC=CC(C)=CC(=O)O)c(C)c1C`: the Potency result in assay [1], in assay [2], in [3], in [4], in assay [5] and in assay [7] was “inactive” each time. Also, the Potency entry in assay [8] is “inactive”.

As for `C[C@H]1C[C@H]2[C@@H]3CCC4=CC(=O)C=C[C@]4(C)[C@@H]3C(=O)C[C@]2(C)[C@@]1(O)C(=O)CO`, the Potency result in assay [1], in assay [2], in assay [3] and in assay [5] was “inactive” each time. Moreover, the Potency in [6] is 20900 nM (active); in assay [8], 23500 nM (active).
